# Results as given in PubChem BioAssay (NCATS).
# Results filed as inconclusive are left out. The source made the active and inactive calls. Calls come from the whole dose curve; as a rule, active = well fitted cell-killing curve with a large enough effect; inconclusive = small, poorly fitted or top-dose-only effect, or effect the other way; inactive = flat fitted curve, though single readings scatter.
# Test system: Tov112D
# Experiment: Primary qHTS to identify gynecologic anti-cancer compounds using libraries of approved drugs and bioactive compounds (AID 1345084); note: nearly all actives have a fitted effect of over 55% in size
# Conditions: Gynecologic cancer cell panel viability, ATPlite luminescence, 48 h; series mostly up to 57.5 µM; activity change, negative = cytotoxicity: at the top concentration
# In short: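 Measured: luminescence after ATPlite addition (15 min, RT). Exposure: 48 h, 37 C, 5% CO2.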
# % is set by controls: 0 for no effect and ±100 for the full control effect.
row,SMILES,"activity change, negative = cytotoxicity"
1,CCc1c(C(=O)C(N)=O)c2c(OCC(=O)OC)cccc2n1Cc1ccccc1,10.5% (inactive)
2,N#CC(OC1OC(COC2OC(CO)C(O)C(O)C2O)C(O)C(O)C1O)c1ccccc1 (stereo unspecified),10% [at 25.3 µM] (inactive)
3,CC(=O)OC1CC(O)C2(C)C(CC(OC(C)=O)C3(C)C2CCC2(C)C(c4ccoc4)C(=O)C4OC423)C1(C)C (stereo unspecified),1.02% [at 25.3 µM] (inactive)
4,CCC(C)(OC(C)=O)C(=O)O[C@H]1[C@H](OC(C)=O)C[C@@H]2[C@@](C)([C@@H]3C[C@H]4C=CO[C@H]4O3)[C@H](C)C[C@H](OC(C)=O)[C@@]2(COC(C)=O)[C@@]12CO2 (stereo partly specified),4.13% [at 25.3 µM] (inactive)
5,C[C@@H]1C(=O)O[C@H]2[C@H](O)[C@@]34[C@@H]5OC(=O)[C@@]3(O[C@@H]3OC(=O)[C@@H](O)[C@@]34[C@H](C(C)(C)C)[C@H]5O)[C@@]12O,13.9% [at 25.3 µM] (inactive)
6,C[C@@]12C[C@@H](c3ccoc3)OC(=O)C1CC[C@]1(C)[C@H]2[C@H]2C=C[C@]1(O)C(=O)O2 (stereo partly specified),1.74% [at 38.5 µM] (inactive)
